This passage reports z-score and composite z-score results from PubChem BioAssay.

A short description of experiment [1]: optical density shifts of acrAB sulA E. coli – strain DRC41, OD650, 48 h, E. coli filamentation inducer project, primary screen (AID 1152).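 Note: E. coli MC1000 strain DRC41 lacking acrAB efflux pump and sulA.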 Particulars: higher = more signal, called active from +8 up or from −8 down.
Experiment [2] is described as follows: probe aLefty1 binding on compound microarray – biochemical, small-molecule microarray, 635/667 nm fluorescence, primary screen (AID 1153).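 Note: score merges spot fluorescence with signal-to-noise ratio from the scanned slide images.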 Conditions: higher = more signal.
Experiment [3] can be described thus: plasmodial surface anion channel blockers, osmotic lysis – cell-based, P. falciparum Indochina, OD700, 1 h, primary screen (AID 1154). Conditions: P. falciparum Indochina infected RBC osmotic lysis, higher = more signal, called active from +8 up or from −8 down.
The nature of experiment [4]: plasmodial surface anion channel blockers, osmotic lysis – cell-based, P. falciparum Indochina, OD700, 2 h, primary screen (AID 1155).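 Note: lysis reports solute entry through the parasite surface anion channel PSAC.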 Particulars: P. falciparum Indochina infected erythrocytes, higher = more signal, called active from +8 up or from −8 down.
A short description of experiment [5]: changes in parasitized red cell lysis, either direction – P. falciparum Indochina, OD700, 3 h, PSAC antagonist project, primary screen (AID 1156). Conditions: P. falciparum-infected erythrocytes, osmotic lysis, higher = more signal, called active from +8 up or from −8 down.
Experiment [6] in a line: plasmodial surface anion channel blockers, osmotic lysis – cell-based, P. falciparum Indochina, OD700, 18 h, primary screen (AID 1157). Particulars: P. falciparum Indochina infected erythrocytes, osmotic lysis OD700, 18 h; higher = more signal, called active from +8 up or from −8 down.
Experiment [7] can be described thus: S6 kinase pathway phospho-S6 level changes – cell-based, A549, cytoblot, luminescence, serum-stimulated, primary screen (AID 1158).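 Note: serum-stimulated A549 lung adenocarcinoma cells; signal is phosphorylated S6 detected by cytoblot immunostaining with HRP secondary.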 Conditions: 5 h, higher = more signal.
In experiment [8] the target is NADPH oxidase 2 (Homo sapiens) (UniProt P04839). As to the kind of experiment: compounds shifting NOX2 Amplex Red fluorescence – cell-based, HEK293-NOX2, PMA-stimulated, NOX inhibitor project, primary screen (AID 1159). Note: test concentration not given here. Particulars: 45 min, higher = more signal, called active from +8 up or from −8 down.
Sequence of NADPH oxidase 2 (Homo sapiens) (P04839 whole entry, looked up): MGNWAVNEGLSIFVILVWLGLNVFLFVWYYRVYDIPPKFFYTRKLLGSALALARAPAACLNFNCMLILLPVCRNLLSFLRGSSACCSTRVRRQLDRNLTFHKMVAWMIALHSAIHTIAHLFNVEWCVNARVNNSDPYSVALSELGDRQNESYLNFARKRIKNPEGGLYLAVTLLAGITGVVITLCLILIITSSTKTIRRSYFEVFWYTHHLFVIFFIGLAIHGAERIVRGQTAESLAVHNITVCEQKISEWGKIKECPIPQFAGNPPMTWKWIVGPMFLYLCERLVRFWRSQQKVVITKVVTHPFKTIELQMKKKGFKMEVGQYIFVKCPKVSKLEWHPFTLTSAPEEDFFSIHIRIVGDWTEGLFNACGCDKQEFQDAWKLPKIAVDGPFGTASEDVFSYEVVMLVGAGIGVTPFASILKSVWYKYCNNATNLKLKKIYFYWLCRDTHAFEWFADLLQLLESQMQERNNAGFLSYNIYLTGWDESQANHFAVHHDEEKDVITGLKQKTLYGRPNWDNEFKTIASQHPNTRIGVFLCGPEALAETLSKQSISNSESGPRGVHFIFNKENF
Experiment [9] addresses NADPH oxidase 4 (Homo sapiens) (UniProt Q9NPH5). As to the kind of experiment: compounds shifting NOX4 Amplex Red fluorescence – cell-based, HEK293-NOX4, tetracycline-induced, NOX inhibitor project, primary screen (AID 1160). Conditions: HEK293-NOX4, Amplex Red H2O2 fluorescence, 45 min; higher = more signal, called active from +8 up or from −8 down.
Experiment [10] has as its target NADPH oxidase 5 (Homo sapiens) (UniProt Q96PH1). Kind of experiment: compounds shifting NOX5 Amplex Red fluorescence – cell-based, HEK293-NOX5, NOX inhibitor project, primary screen (AID 1161). Particulars: HEK293-NOX5, ionomycin, 45 min, higher = more signal.
The nature of experiment [11]: compound effects on lung adenocarcinoma cell viability – A549, calcein-AM fluorescence, 48 h, basal, profiling panel (AID 1162). Note: test concentration not given here. Particulars: higher = more signal.
Experiment [12] in a line: compound effects on differentiated 3T3-L1 adipocyte viability – cell-based, 3T3-L1 adipocytes, calcein-AM fluorescence, 48 h, basal, profiling panel (AID 1163). Note: test concentration not given here. Conditions: 3T3-L1 adipocytes viability, higher = more signal.
Experiment [13] in a line: compound effects on hepatocellular carcinoma cell viability – HepG2, calcein-AM fluorescence, 48 h, basal, profiling panel (AID 1164). Note: test concentration not given here. Particulars: higher = more signal.
A short description of experiment [14]: compound effects on multiple myeloma cell viability – MM1S, calcein-AM fluorescence, 48 h, basal, profiling panel (AID 1165).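 Note: viability of MM1S multiple myeloma cells under basal unstimulated conditions; test concentration not given here.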 Particulars: higher = more signal.
Experiment [15] can be described thus: calcein-AM signal in unstimulated myeloma cells – cell-based, calcein-AM fluorescence, 48 h, PK04 Diversity Set, profiling panel (AID 1166).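 Note: cells grown under basal conditions without added stimulus; test concentration not given here.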 Particulars: RPMI8226 myeloma viability, higher = more signal.
Experiment [16] is described as follows: JC-1 mitochondrial signal, unstimulated HepG2 cells – cell-based, JC-1 fluorescence, 24 h, 100 nL compound, profiling panel (AID 1167). Note: test concentration not given here. Particulars: HepG2 mitochondrial potential, higher = more signal.
Experiment [17] can be described thus: JC-1 mitochondrial signal, unstimulated adipocytes – cell-based, JC-1 fluorescence, 3T3-L1 adipocytes, 24 h, 100 nL compound, profiling panel (AID 1168). Note: test concentration not given here. Conditions: JC-1 mitochondrial fluorescence, higher = more signal, called active from +8 up or from −8 down.
A short description of experiment [18]: JC-1 mitochondrial signal, unstimulated myeloma cells – cell-based, JC-1 fluorescence, RPMI8226, 24 h, 100 nL compound, profiling panel (AID 1169). Note: test concentration not given here. Particulars: JC-1 mitochondrial potential fluorescence, higher = more signal.
Experiment [19] in a line: JC-1 mitochondrial signal, unstimulated MM1S myeloma – cell-based, JC-1 fluorescence, 24 h, 100 nL compound, profiling panel (AID 1170). Note: test concentration not given here. Particulars: MM1S mitochondrial potential, higher = more signal.
Experiment [20] is described as follows: resazurin metabolic signal in A549 cells – cell-based, resazurin fluorescence, 24 h, PK04 Diversity Set, profiling panel (AID 1171). Note: test concentration not given here. Conditions: A549 viability, higher = more signal, called active from +8 up or from −8 down. A general note: Resazurin is reduced to fluorescent resorufin, in cell work by metabolically active cells.

Calls of active or inactive are those of the source.

Sequence of NADPH oxidase 4 (Homo sapiens) (Q9NPH5 whole entry, looked up): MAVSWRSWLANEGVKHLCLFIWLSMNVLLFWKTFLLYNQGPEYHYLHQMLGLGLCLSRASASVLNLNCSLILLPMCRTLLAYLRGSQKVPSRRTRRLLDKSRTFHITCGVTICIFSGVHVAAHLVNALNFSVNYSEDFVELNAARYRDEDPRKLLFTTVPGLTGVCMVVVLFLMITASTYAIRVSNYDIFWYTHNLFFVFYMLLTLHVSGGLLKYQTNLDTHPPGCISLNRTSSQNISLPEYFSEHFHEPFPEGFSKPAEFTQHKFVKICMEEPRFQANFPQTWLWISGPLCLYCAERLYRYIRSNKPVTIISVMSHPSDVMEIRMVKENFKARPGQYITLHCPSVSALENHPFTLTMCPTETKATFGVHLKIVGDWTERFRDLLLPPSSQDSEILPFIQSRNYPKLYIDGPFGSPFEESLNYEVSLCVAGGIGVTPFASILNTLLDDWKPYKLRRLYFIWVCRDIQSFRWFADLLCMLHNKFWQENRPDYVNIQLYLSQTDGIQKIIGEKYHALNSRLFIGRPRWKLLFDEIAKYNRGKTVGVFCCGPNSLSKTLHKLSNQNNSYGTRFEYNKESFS
Sequence of NADPH oxidase 5 (Homo sapiens) (Q96PH1 whole entry, looked up): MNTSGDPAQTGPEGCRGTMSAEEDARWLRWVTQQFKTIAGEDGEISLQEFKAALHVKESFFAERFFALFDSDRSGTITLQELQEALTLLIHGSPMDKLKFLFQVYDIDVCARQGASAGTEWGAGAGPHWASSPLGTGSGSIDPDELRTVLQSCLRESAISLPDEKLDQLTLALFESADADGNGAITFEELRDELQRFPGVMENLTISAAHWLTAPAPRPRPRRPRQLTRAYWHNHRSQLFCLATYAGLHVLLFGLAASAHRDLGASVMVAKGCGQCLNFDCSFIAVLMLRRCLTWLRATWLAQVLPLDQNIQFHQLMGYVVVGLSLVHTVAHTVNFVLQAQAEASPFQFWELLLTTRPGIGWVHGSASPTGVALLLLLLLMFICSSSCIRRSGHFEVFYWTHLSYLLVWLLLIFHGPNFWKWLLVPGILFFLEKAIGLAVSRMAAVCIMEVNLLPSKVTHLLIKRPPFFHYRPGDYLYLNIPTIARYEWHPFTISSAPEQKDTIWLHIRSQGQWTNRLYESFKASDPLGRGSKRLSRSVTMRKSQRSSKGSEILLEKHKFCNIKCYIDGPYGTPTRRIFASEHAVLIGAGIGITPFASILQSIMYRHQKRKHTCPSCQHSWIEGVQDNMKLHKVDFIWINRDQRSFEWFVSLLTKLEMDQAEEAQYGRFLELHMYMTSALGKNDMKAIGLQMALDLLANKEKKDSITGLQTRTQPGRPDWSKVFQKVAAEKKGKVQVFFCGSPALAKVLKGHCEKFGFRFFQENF

Regarding `CC[C@H](C)C(=O)O[C@H]1CC[C@]2(C)C3=C(CCC2C1(C)C)[C@]1(C)CC[C@H]([C@H](C)CCCC(C)C)[C@@]1(C)CC3` (stereo not given in full), the z-score in experiment [1] was 2.16 (inactive); in experiment [3], -0.223 (inactive); in experiment [4], -0.121 (inactive); in experiment [5], -0.589 (inactive); in experiment [6], -0.136 (inactive); in experiment [7], 0.231. Also, the z-score in experiment [8] is -0.371 (inactive); in experiment [9] it was -0.0141 (inactive); in experiment [10], -0.162; in [11], 1.18; in [12] it was 0.265; in [13], 0.469. Also, the z-score in experiment [14] was 0.223; in experiment [15], -1.06; in experiment [16] it was 2.01; in experiment [17] it was -0.959 (inactive); in experiment [18], -0.509; in experiment [19], 0.628. The z-score in experiment [20] is 0.809 (inactive). Besides, the composite z-score in experiment [2] was -0.142.

As to `COc1ccc(CCNC(=O)[C@@H]2c3ccccc3C(=O)N(CC34CC5CC(CC(C5)C3)C4)[C@H]2c2ccc(CO)cc2)cc1`, the z-score in experiment [1] was 0.414 (inactive); in experiment [3] it was 5.38 (inactive); in experiment [4], 0.345 (inactive); in experiment [5], 0.68 (inactive); in [6], -0.484 (inactive); in experiment [7], 1.15. The z-score in experiment [8] was -2.37 (inactive); in experiment [9] it was -1.91 (inactive); in [10] it was -5.14; in experiment [11] it was 0.263; in [12] it was 1.63; in [13], 0.463. Moreover, the z-score in [14] was -1.39; in experiment [15] it was -0.559; in experiment [16], 1.47; in experiment [17], -0.138 (inactive); in experiment [18], -0.435; in experiment [19], -0.0819. The z-score in experiment [20] is 0.228 (inactive). In [2], the composite z-score was -0.0982.

With `O=C1C2C=CC(C(O)C(c3ccccc3)c3ccccc3)N(Nc3ccccc3)C2C(=O)N1c1ccccc1` (stereo not given), the z-score in [1] was -0.606 (inactive); in experiment [3], 1.85 (inactive); in experiment [4] it was 1.71 (inactive); in experiment [5], 0.331 (inactive); in experiment [6] it was 1.41 (inactive); in [7], -1.25. Besides, the z-score in experiment [8] was -1.72 (inactive); in experiment [9], -4.94 (inactive); in experiment [10], -2.54; in [11] it was 0.758; in experiment [12] it was -0.835; in experiment [13] it was 1.82. In addition, the z-score is 0.032 in experiment [14]; -0.213 in experiment [15]; -0.335 in [16]; -1.64 (inactive) in experiment [17]; -0.305 in experiment [18]; -0.401 in [19]. For the same molecule, the z-score in [20] is -0.876 (inactive). In [2], the composite z-score worked out at 0.591.

With `COCCOC(=O)N1C(=O)[C@@]2(c3cc(C#CCCO)ccc31)[C@H](C(=O)N1CCc3cc(OC)c(OC)cc3C1)[C@H]1C(=O)O[C@H](c3ccccc3)[C@H](c3ccccc3)N1[C@@H]2c1ccccc1OCCO`, the z-score in [1] is 0.718 (inactive); in experiment [3], 3.62 (inactive); in experiment [4], 0.928 (inactive); in experiment [5], 1.6 (inactive); in experiment [6] it was 1.05 (inactive); in experiment [7], 0.0854. The z-score is 1.72 (inactive) in [8]; 1.7 (inactive) in [9]; -0.204 in [10]; 0.373 in experiment [11]; 0.514 in experiment [12]; 1.61 in experiment [13]. Also, the z-score in experiment [14] is 1.1; in experiment [15], 0.458; in experiment [16], 0.228; in experiment [17], 1.58 (inactive); in experiment [18], -0.647; in [19] it was -1.23. Further, the z-score in experiment [20] is 0.456 (inactive). The same molecule returned a composite z-score in experiment [2] of 1.33.
